This is part of a sample that, as a whole, favours compounds with a hit. Of some 83,000 tested, about 20% had one in any assay.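 Method: cells in 96-well plates; compound added at one concentration; 48 h incubation; percent growth measured; values under 10 scored active.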 A number with no mark means an inactive call. Activity calls are given as the source filed them.
Each compound was assayed on BT-549 breast (assay: NCI-60 one-dose screen, 48 h (100 = growth as untreated, 0 = no growth, -100 = all killed)). Conditions: 10 µM unless noted.

| Compound | growth |
| --- | --- |
| Cc1cc(C(=O)O)c(N)c(C)n1 | 106% |
| Cc1ccc(Nc2ncnc3c2sc2ncccc23)cc1 | 111% |
| O=C1CCC(=O)N1Cc1ccccc1 | 111% |
| COc1ncc(-c2ccc3ncnc(Nc4cccc(Cl)c4)c3c2)cc1NS(=O)(=O)C1CC1 | 2.9% (active) |
| O=C(Nc1ccc(I)cc1)c1cccc([N+](=O)[O-])c1O | 4.69% (active) |
| COc1cc(NC(=O)CCl)ccc(=O)c1 | 58.9% |
| COc1ccc(/C=C/c2nc(N3CCOCC3)c3nc(Cl)c(Cl)cc3n2)cc1OC | 99.9% |
| CCCCCCCC/C=C\CCCCCCCCOc1ccccc1CCOP(=O)(O)OCC[N+](C)(C)C | 88.3% |
| COC(=O)c1ccc(C)cc1 | 120% |
| COc1ccc(/C(=N/O)c2cc(OC)c(OC)c(OC)c2)c(OC)c1N | 36.2% |
| COc1ccc(C2CC(=O)Nc3c2c(C)nn3-c2nc3ccccc3[nH]2)cc1OC (configuration not stated) | 75.5% |
| C=C1C(=O)O[C@H]2[C@H]1CC/C(COC(=O)NCCc1cccc(OC)c1)=C\CC[C@@]1(C)O[C@@H]21 | 27.8% |
| COc1ccc(-c2cn[nH]c2-c2cc(OC)c3c(c2)OCCO3)cc1 | 53.3% |
| CCN(Cc1ccccc1)c1ccc(SC#N)cc1 | 71.5% |
| Cc1ccc2c(c1)C(C)Cc1c(ncnc1-n1cnc3ccccc31)N2C (configuration not stated) | -1.38% (active) |
| Cc1nc2sccn2c1-c1csc(Nc2ccccc2Cl)n1 | 40.6% |
| C=CCc1cc(Cl)cc2c(OC(C)=O)c(C(C)=O)c(-c3ccccc3)nc12 | 116% |
| Cc1nc2scc(-c3ccccc3)n2c(=O)c1CCO | 116% |
| COc1ccc(/C=C\c2cc(OC)c(OC)c(OC)c2)c(NS(=O)(=O)c2ccc(C(C)(C)C)cc2)c1O | 37.7% |
| CCCCCCOc1ccc(C2(Cl)c3ccccc3N(C)c3ccccc32)cc1 | 86.5% |
| CC(C)C[C@H](NC(=O)[C@H](Cc1ccccc1)n1ccc(N2CCCCC2)cc1=O)B(O)O | 31.3% |
| Cc1ccccc1C(=O)c1ccccc1C(=O)O | 106% |
| CC1CCc2c(sc(NC(=O)CSc3nnc4ccccn34)c2C(N)=O)C1 (configuration not stated) | 142% |
| COc1ccc2c(c1)C=CC(C#N)N2C(=O)c1ccccc1 (configuration not stated) | 0.256% (active) |

What follows are compounds tested on MDA-MB-435 melanoma in the same assay as above. Conditions: 10 µM unless noted.

| Compound | growth |
| --- | --- |
| CC(Br)C(O)c1cc2c(cc1Br)OCO2 (configuration not stated) | 110% |
| OC1CC2c3ccccc3C1c1ccccc12 (configuration not stated) | 107% |
| Cc1cc(C)c(S(=O)(=O)N2CCN(c3cc4c(cc3F)c(=O)c(C(=O)O)cn4C3CC3)CC2)c(C)c1 | 76.1% |
| O=C(c1ccccc1)C(Cl)C(Cl)c1ccccc1 (configuration not stated) | 33.7% |
| Cc1cc(Cl)ccc1OC(C)C(=O)Nc1nnc(C2CC2)s1 (configuration not stated) | 102% |
| Cc1sc2nc(CSc3nnc(-c4ccco4)o3)[nH]c(=O)c2c1C | 105% |
| CCCCCCCCCCCCCCCCCCOc1cccc(CCOP(=O)(O)OCC[N+](C)(C)C)c1 | 93.6% |
| C=CCOc1ccc(/C(O)=C2\C(=O)C(=O)N(c3nccs3)C2c2ccccc2F)cc1 (configuration not stated) | 94% |
| CC/C(=C(\c1ccc(O)cc1)c1ccc(OCCN(C)CCN(C)C(=O)CCC(=O)c2c(C)[nH]c(/C=C3\N=C(c4ccc[nH]4)C=C3OC)c2C)cc1)c1ccccc1 | 63.8% |
| Cc1ccc(Oc2nc3ccccc3cc2-c2nnc(Cn3c(COc4ccccc4)nc4ccccc43)o2)cc1 | 50.8% |
| CCOC(=O)c1cc(/C(=N\O)c2cc(OC)c(OC)c(OC)c2)n2cc(C)cc(C)c12 | -22.7% (active) |
| NC(=O)c1ccc2c(c1)OCO2 | 100% |
| NC(=O)NNC(=O)c1ccccc1 | 105% |
| O=c1c2cccc3c(Nc4ccc(F)cc4)ccc(c32)c2nc3ccccc3n12 | 99.6% |
| C=C1C(=O)O[C@H]2[C@H]1CC/C(COC(=O)NCc1cc(OC)c(OC)c(OC)c1)=C\CC[C@@]1(C)O[C@@H]21 | 62.8% |
| Cc1cc(C(=O)O)c(N)c(C)n1 | 107% |
| Cc1ccc(Nc2ncnc3c2sc2ncccc23)cc1 | 108% |
| O=C1CCC(=O)N1Cc1ccccc1 | 99.4% |
| COc1ncc(-c2ccc3ncnc(Nc4cccc(Cl)c4)c3c2)cc1NS(=O)(=O)C1CC1 | 47.9% |

| Compound | growth |
| --- | --- |
| O=C(Nc1ccc(I)cc1)c1cccc([N+](=O)[O-])c1O | 14.2% |
| COc1cc(NC(=O)CCl)ccc(=O)c1 | 69.8% |
| COc1ccc(/C=C/c2nc(N3CCOCC3)c3nc(Cl)c(Cl)cc3n2)cc1OC | 99.8% |
| CCCCCCCC/C=C\CCCCCCCCOc1ccccc1CCOP(=O)(O)OCC[N+](C)(C)C | 92.7% |
| COC(=O)c1ccc(C)cc1 | 101% |
| COc1ccc(/C(=N/O)c2cc(OC)c(OC)c(OC)c2)c(OC)c1N | -42.3% (active) |
| COc1ccc(C2CC(=O)Nc3c2c(C)nn3-c2nc3ccccc3[nH]2)cc1OC (configuration not stated) | 24.7% |
| C=C1C(=O)O[C@H]2[C@H]1CC/C(COC(=O)NCCc1cccc(OC)c1)=C\CC[C@@]1(C)O[C@@H]21 | 39.6% |
| CCN(Cc1ccccc1)c1ccc(SC#N)cc1 | 98.6% |
| Cc1ccc2c(c1)C(C)Cc1c(ncnc1-n1cnc3ccccc31)N2C (configuration not stated) | -47.9% (active) |
| Cc1nc2sccn2c1-c1csc(Nc2ccccc2Cl)n1 | 2.78% (active) |
| C=CCc1cc(Cl)cc2c(OC(C)=O)c(C(C)=O)c(-c3ccccc3)nc12 | 108% |
| Cc1nc2scc(-c3ccccc3)n2c(=O)c1CCO | 103% |
| COc1ccc(/C=C\c2cc(OC)c(OC)c(OC)c2)c(NS(=O)(=O)c2ccc(C(C)(C)C)cc2)c1O | -17% (active) |
| CCCCCCOc1ccc(C2(Cl)c3ccccc3N(C)c3ccccc32)cc1 | -23.5% (active) |
| CC(C)C[C@H](NC(=O)[C@H](Cc1ccccc1)n1ccc(N2CCCCC2)cc1=O)B(O)O | -66% (active) |
| Cc1ccccc1C(=O)c1ccccc1C(=O)O | 105% |
| CC1CCc2c(sc(NC(=O)CSc3nnc4ccccn34)c2C(N)=O)C1 (configuration not stated) | 99% |
| COc1ccc2c(c1)C=CC(C#N)N2C(=O)c1ccccc1 (configuration not stated) | -52.4% (active) |

Source: PubChem BioAssay (NCI)
